The results in this text go back to PubChem BioAssay AID2315 (National Center for Advancing Translational Sciences (NCATS), 2010).

About 27,000 (9.3%) of roughly 290,000 compounds were called active. The full list was thinned out, with actives kept by preference. Values without a mark were called inactive. Rule as the data show it: active = inhibition mostly above about 28% (no sharp cut-off); inactive = mostly below about 43%.

The assay is described as follows: A qHTS for Small Molecule Inhibitors of Shiga Toxin. Also: 0% is about no effect. Conditions: Vero cells, Shiga toxin protein synthesis inhibition reporter; at 38.7 µM, hits give high values. (In general: qHTS replaces the single test concentration by a dilution series.)
Regarding `FC(F)Oc1ccc(NC(=S)NCc2ccco2)cc1Cl`, the inhibition was 9.56%.
As for `COc1ccc2c(C)cc3nnnn3c2c1`, the figure is -4.48%; as for `COC(=O)c1sc(-c2ccc(C(C)(C)C)cc2)cc1NC(=O)/C=C/C(=O)O`, 108% (active).
As for `CCC(C)N1CC(=O)N2Cc3[nH]c4ccccc4c3C[C@H]2C1=O` (some centres not stated), the figure is -5.65%; as for `COc1ccc(NC(=O)COc2ccc(C(=O)c3ccc(F)cc3)cc2)cc1S(N)(=O)=O`, -4.25%; as for `COc1ccc2c(c1OC)C(=O)OC2Nc1nc(-c2ccccc2)cs1` (configuration not stated), 36.9% (active).
As for `CCn1c(=O)n(CC)c2cc(N3CCCC3)c(NC(=O)c3ccccc3Br)cc21`, the figure is -6.78%; as for `CC(C)n1c(NCc2c[nH]c3ccccc23)nc2ccccc21`, 8.94%; as for `Nc1ccccc1SC(C[N+](=O)[O-])c1ccccc1` (configuration not stated), 77.6% (active).
On to `CCn1c(SCC(=O)Nc2nccs2)nnc1-c1ccco1`, for which the inhibition was -6.37%.
As for `Cc1cccc(NC(=O)c2ccc3ccccc3n2)n1`, the figure is 80.6% (active); as for `CN(c1ccccc1)S(=O)(=O)c1ccc(Cl)c(C(=O)NCCc2c[nH]c3ccccc23)c1`, 1.16%; as for `Cc1oc2c(F)c(F)c(F)c(F)c2c1S(=O)(=O)Nc1cccc(C(F)(F)F)c1`, -4.67%.
Consider `OC(COc1ccc(Br)cc1)CN1CCCC1` (configuration not stated), for which the inhibition was -1.94%.
Take `O=C(Nc1cccnc1)c1cc([N+](=O)[O-])ccc1Cl`: the inhibition was -2.48%.
As for `CSC(=S)N/N=C/c1c[nH]c2ccccc12`, the figure is 18.5%; as for `CN(C)CCOC1c2ccccc2-c2ccccc21`, -5.07%.
As for `COc1ccc(-c2c(C#Cc3ccccc3)c3ccccc3n2C)cc1`, the figure is 43.7% (active).
As for `CN(CC(=O)Nc1c(Cl)cccc1Cl)C(=O)CNC(=O)C1CCCCC1`, the figure is 8.74%; as for `O=C(Nc1ccccc1Cl)NC1(C(=O)N2CCOCC2)CCCCC1`, 3.21%.
Consider `S=c1[nH]c(-c2cccs2)cn1-c1ccccc1`, for which the inhibition is 58.2% (active).
As for `O=C(CSc1ccccc1)Nc1ccc(NC(=O)c2ccco2)cc1`, the figure is 38.7%.
As for `Cc1ccc(CNC(=O)CCS(=O)(=O)c2ccc3c(c2)CC(C)N3C(=O)C2CC2)o1` (configuration not stated), the figure is 32.1%; as for `Cc1cnc(CN(C)C(=O)CC2C(=O)NCCN2Cc2cccc(F)c2F)[nH]1` (configuration not stated), -27.4%; as for `COc1ccccc1C(=O)COC(=O)CNS(=O)(=O)c1ccc(NC(C)=O)cc1`, -27.5%.
As for `CC1=NN(C(N)=S)C(=O)C1N=Nc1cc(Cl)ccc1Cl` (configuration not stated), the figure is -1.92%; as for `O=C1Nc2ccccc2C12Nc1ccccc1S2` (configuration not stated), 103% (active).

The inhibition is the change of the read-out against control, counted positive when it falls.
